In PubChem BioAssay:
For part of these data: Entries with a potency or affinity are not part of this list. The source made the active and inactive calls.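 The calls were made as follows, unless noted: active = primary screen hit whose fluorescence ratio, in both repeats, exceeds the weak agonist control mean by 3 SD; inactive = the rest.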

Legend:
[1] = system: TRPC4 beta (transient receptor potential cation channel C4), mouse; experiment: activators of mouse TRPC4 channel, confirmation, cell-based, Fluo4 calcium, HEK293 TRPC4beta/mu-opioid, duplicates, 10 µM (AID 2426;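 active = fluorescence ratio normalized to control raised more than 50% in primary screen plus both repeat runs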;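 as to activation: percent rise of integrated ratio over buffer wells lacking compound which define 0%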); settings: Fluo4 calcium fluorescence, at 10 µM; stronger effect = higher value
[2] = system: transient receptor potential cation channel C4 beta (TRPC4), mouse; experiment: activators of mouse TRPC4 channel, confirmation, cell-based, second round, Fluo4, HEK293 TRPC4beta/mu-opioid, 1 µM (AID 2461;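 active = primary screen active and over 50% activation in each of two duplicate runs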;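 as to activation: 0% = wells without test compound as baseline of integrated fluorescence ratio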); settings: Fluo4 calcium fluorescence, at 1 µM; stronger effect = higher value
[3] = system: TRPC4 (transient receptor potential cation channel C4 beta), mouse; experiment: positive allosteric modulators of mouse TRPC4, confirmation, cell-based, second round, Fluo-4, HEK293 TRPC4beta/mu-opioid, 1 µM (AID 2554); settings: DAMGO EC20, Fluo-4 calcium flux, at 1 µM; stronger effect = higher value
[4] = system: TRPC4 beta (transient receptor potential cation channel C4), mouse; experiment: positive allosteric modulators of mouse TRPC4, confirmation, cell-based, Fluo-4, HEK293 TRPC4beta/mu-opioid (AID 2555;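 active = primary screen hit whose calcium fluorescence ratio, in both repeats, exceeds the weak agonist control mean by 3 SD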); settings: DAMGO EC20, Fluo-4 calcium flux, at 10 µM; stronger effect = higher value
[5] = target: Short transient receptor potential channel 4 (Mus musculus) (UniProt Q9QUQ5); experiment: inhibitors of mouse TRPC4 channel, confirmation, cell-based, Fluo4, HEK293 TRPC4beta/mu-opioid (AID 2636;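 active = calcium signal cut by more than 3 SD below the full-agonist control yet still positive, in both repeats and the earlier primary screen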); settings: DAMGO, Fluo4 calcium flux, at 10 µM; stronger effect = higher value
[6] = target: Short transient receptor potential channel 4 (Mus musculus) (UniProt Q9QUQ5); experiment: inhibitors of mouse TRPC4 channel, confirmation, cell-based, second round, Fluo4, HEK293 TRPC4beta/mu-opioid, 1 µM (AID 2637;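 active = calcium signal ratio cut to more than 3 SD under the fully stimulated control mean yet still positive, in both repeats and the primary screen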); settings: Fluo4 calcium flux, DAMGO, at 1 µM; stronger effect = higher value
[7] = target: Short transient receptor potential channel 4 (Mus musculus) (UniProt Q9QUQ5); experiment: TRPC4 positive allosteric modulators, dose response, cell-based, HEK293 TRPC4/mu-opioid, Fluo-4 calcium, EC20 DAMGO (AID 434941;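 active = earlier screen potentiator hit that boosts the TRPC4 ion channel at some dose, with a dose response; inactive = no potentiation, no dose response, or not a prior hit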;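 also: calcium entry triggered by an EC20 dose of DAMGO at the co-expressed mu-opioid receptor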)
[8] = target: Short transient receptor potential channel 4 (Mus musculus) (UniProt Q9QUQ5); experiment: mouse TRPC4 channel inhibitors, dose response, cell-based, HEK293 TRPC4/mu-opioid, Fluo-4 calcium (AID 434942;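 active = primary screen inhibitor hit that blocks the TRPC4 channel at some tested dose, yielding a dose curve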)
[9] = target: Short transient receptor potential channel 6 (Mus musculus) (UniProt Q61143); experiment: inhibition of mouse TRPC6 channel, confirmation, selectivity assay for TRPC4 inhibitor project, cell-based, HEK293, membrane potential dye, duplicate (AID 434948;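 active = active in primary screen and both duplicates, each dropping signal beyond three positive-control SD with fluorescence still positive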); settings: HEK293 TRPC6, membrane potential dye fluorescence, at 10 µM, stimulated with maximal-effect acetylcholine; stronger effect = higher value
[10] = target: Short transient receptor potential channel 6 (Mus musculus) (UniProt Q61143); experiment: activation of mouse TRPC6 channel, confirmation, selectivity assay for TRPC4 activator project, cell-based, HEK293, membrane potential dye, duplicate (AID 434950;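 active = membrane potential signal rise above negative control mean plus 3 SD in both duplicates, also active in the earlier TRPC4 screen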;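 as to activation: 0% = buffer only wells and 100% = acetylcholine maximal-effect wells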); settings: HEK293 TRPC6, membrane potential fluorescence, at 10 µM; stronger effect = higher value
[11] = target: Short transient receptor potential channel 6 (Mus musculus) (UniProt Q61143); experiment: TRPC6 potentiation by TRPC4 potentiator hits, confirmation, selectivity assay for TRPC4 potentiator project, HEK293 cells, membrane potential dye, duplicate (AID 434952;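 active = compound raising the membrane signal above positive-control mean plus 3 SD in both repeats, and a primary screen hit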); settings: HEK293 TRPC6, membrane potential dye fluorescence, at 10 µM, maximal acetylcholine added after compound; stronger effect = higher value
[12] = target: Short transient receptor potential channel 4 (Mus musculus) (UniProt Q9QUQ5); experiment: calcium flux activators in TRPC4/5HT1a cells, counter-screen for TRPC4 activator project, cell-based, second counter screen, HEK293 TRPC4/5HT1a, Fluo-4 (AID 434977;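 active = calcium signal rise above buffer-control mean plus 5 SD in both duplicates, and also a hit in the primary screen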;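 as to activation: plate controls were assay buffer for no effect and maximal serotonin response for full effect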); settings: Fluo-4 calcium flux, at 10 µM; stronger effect = higher value
[13] = calcium flux inhibitors in TRPC4/5HT1a cells, confirmation, counter-screen for TRPC4 inhibitor project, cell-based, second counter screen, HEK293 TRPC4/5HT1a, Fluo-4 (AID 434978;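 active = primary screen active whose calcium signal fell more than 3 SD beyond the full-serotonin control mean in both duplicate plates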;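 also: serotonin given first at submaximal then at maximal dose after compound preincubation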); settings: Fluo-4 calcium flux, at 10 µM, serotonin added to trigger calcium flux; stronger effect = higher value
[14] = system: TRPC4 (mouse), co-expressed with 5HT1a in HEK293; experiment: calcium flux potentiators in TRPC4/5HT1a cells, confirmation, counter-screen for TRPC4 potentiator project, cell-based, second counter screen, HEK293 TRPC4/5HT1a, Fluo-4 (AID 434979;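 active = signal rise over 3 SD above mean of control wells given weak agonist, in both repeats and first screen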); settings: Fluo-4 calcium flux, at 10 µM, serotonin added at its EC20 dose; stronger effect = higher value
[15] = calcium flux activation in mu-opioid HEK293 cells, confirmation, counter-screen for TRPC4 activator project, cell-based, HEK293 mu-opioid receptor line (AID 449723;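 active = hit in primary screen, with calcium signal over 5 SD above buffer well mean in both duplicates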;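 also: counter screen cells carry the mu-opioid receptor alone and lack TRPC4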); settings: Fluo-4 calcium fluorescence, at 10 µM; stronger effect = higher value
[16] = calcium flux enhancement in mu-opioid HEK293 cells, confirmation, counter-screen for TRPC4 allosteric potentiator project, cell-based, HEK293 mu-opioid receptor line (AID 449724;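 active = calcium signal rise more than 3 SD above the low-dose agonist control mean, in both duplicate plates and the primary screen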); settings: Fluo-4 calcium flux, at 10 µM, compound added before EC20 DAMGO stimulus; stronger effect = higher value

Short transient receptor potential channel 4 (Mus musculus), sequence (Q9QUQ5 whole entry, looked up): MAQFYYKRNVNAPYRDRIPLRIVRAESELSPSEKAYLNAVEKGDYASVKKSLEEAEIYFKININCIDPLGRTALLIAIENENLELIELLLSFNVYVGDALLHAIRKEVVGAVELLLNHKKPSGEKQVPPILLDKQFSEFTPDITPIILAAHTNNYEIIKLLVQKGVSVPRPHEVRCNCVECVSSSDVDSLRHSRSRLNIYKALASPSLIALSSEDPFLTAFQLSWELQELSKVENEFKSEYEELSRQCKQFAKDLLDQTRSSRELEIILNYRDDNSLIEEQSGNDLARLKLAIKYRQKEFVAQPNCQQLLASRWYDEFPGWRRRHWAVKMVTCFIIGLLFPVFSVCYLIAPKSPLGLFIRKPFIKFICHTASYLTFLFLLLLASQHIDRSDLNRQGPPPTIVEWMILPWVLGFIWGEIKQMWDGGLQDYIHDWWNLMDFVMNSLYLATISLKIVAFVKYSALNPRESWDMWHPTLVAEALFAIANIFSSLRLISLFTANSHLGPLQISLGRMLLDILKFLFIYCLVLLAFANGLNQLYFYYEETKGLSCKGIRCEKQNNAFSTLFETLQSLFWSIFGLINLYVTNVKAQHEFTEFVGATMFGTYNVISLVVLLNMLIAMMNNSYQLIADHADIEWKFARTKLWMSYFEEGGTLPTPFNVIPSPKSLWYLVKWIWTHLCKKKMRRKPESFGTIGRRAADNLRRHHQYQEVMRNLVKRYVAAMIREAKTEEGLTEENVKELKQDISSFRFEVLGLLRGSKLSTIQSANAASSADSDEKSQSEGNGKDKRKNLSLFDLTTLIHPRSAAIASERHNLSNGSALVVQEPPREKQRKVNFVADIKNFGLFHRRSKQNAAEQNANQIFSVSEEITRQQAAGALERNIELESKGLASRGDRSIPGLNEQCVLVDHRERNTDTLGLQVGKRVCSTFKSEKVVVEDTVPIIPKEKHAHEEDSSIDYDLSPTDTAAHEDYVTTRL
Short transient receptor potential channel 6 (Mus musculus), sequence (Q61143 whole entry, looked up): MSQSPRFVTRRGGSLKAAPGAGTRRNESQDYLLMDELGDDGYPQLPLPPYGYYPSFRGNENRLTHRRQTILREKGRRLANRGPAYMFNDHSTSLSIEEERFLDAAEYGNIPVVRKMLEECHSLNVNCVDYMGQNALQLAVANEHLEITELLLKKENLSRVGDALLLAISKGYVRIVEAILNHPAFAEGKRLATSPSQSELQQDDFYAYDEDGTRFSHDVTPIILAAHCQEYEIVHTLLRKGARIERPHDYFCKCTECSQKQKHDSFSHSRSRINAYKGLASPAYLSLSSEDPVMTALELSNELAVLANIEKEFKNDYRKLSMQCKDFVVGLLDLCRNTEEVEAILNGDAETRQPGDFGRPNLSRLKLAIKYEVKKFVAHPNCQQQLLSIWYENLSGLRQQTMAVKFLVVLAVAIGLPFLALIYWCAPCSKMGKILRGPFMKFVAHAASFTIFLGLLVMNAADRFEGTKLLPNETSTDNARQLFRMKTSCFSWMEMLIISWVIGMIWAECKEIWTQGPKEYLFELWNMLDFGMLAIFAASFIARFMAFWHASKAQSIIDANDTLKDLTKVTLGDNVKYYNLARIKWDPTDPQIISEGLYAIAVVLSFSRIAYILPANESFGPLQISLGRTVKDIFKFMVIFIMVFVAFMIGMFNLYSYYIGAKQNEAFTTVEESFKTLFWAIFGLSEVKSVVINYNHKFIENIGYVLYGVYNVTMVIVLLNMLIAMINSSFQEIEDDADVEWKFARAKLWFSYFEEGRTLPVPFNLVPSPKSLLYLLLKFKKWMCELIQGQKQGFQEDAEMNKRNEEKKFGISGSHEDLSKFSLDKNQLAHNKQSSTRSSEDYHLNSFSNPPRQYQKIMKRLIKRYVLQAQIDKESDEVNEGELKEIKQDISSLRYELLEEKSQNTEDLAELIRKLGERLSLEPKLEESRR

## COc1cccc(C(=O)OC2CCCN(C)C2)c1 (stereo not given)
[1]
  activation: 135% (active)
[2]
  activation: 85% (active)
[3]
  outcome: inactive
[4]
  outcome: inactive
[5]
  outcome: inactive
[6]
  outcome: inactive
[7]
  outcome: inactive
[8]
  outcome: inactive
[9]
  outcome: inactive
[10]
  activation: 43% (active)
[11]
  outcome: inactive
[12]
  activation: 48.9% (active)
[13]
  outcome: inactive
[14]
  outcome: inactive
[15]
  outcome: inactive
[16]
  outcome: inactive

## CN1CCN(C(=O)c2cccn(Cc3c(Cl)cccc3Cl)c2=O)CC1
[1]
  activation: 147% (active)
[2]
  activation: 88% (active)
[3]
  outcome: inactive
[4]
  outcome: inactive
[5]
  outcome: inactive
[6]
  outcome: inactive
[7]
  outcome: inactive
[8]
  outcome: inactive
[9]
  outcome: inactive
[10]
  outcome: inactive
[11]
  outcome: inactive
[12]
  activation: 42.6% (active)
[13]
  outcome: inactive
[14]
  outcome: inactive
[15]
  outcome: inactive
[16]
  outcome: inactive

## CCC(=O)NC(C)C(c1cccs1)N1CCN(c2ccccc2)CC1 (stereo not given)
[1]
  outcome: inactive
[2]
  outcome: inactive
[3]
  outcome: inactive
[4]
  outcome: inactive
[5]
  outcome: inactive
[6]
  outcome: inactive
[7]
  outcome: inactive
[8]
  outcome: inactive
[9]
  outcome: inactive
[10]
  activation: 29% (active)
[11]
  outcome: inactive
[12]
  outcome: inactive
[13]
  outcome: inactive
[14]
  outcome: inactive
[15]
  outcome: inactive
[16]
  outcome: inactive

## COc1ccc(C(CNC(=O)c2ccc3c(c2)OCCO3)N(C)C)cc1 (stereo not given)
[1]
  activation: 153% (active)
[2]
  activation: 123% (active)
[3]
  outcome: inactive
[4]
  outcome: inactive
[5]
  outcome: inactive
[6]
  outcome: inactive
[7]
  outcome: inactive
[8]
  outcome: inactive
[9]
  outcome: inactive
[10]
  activation: 49% (active)
[11]
  outcome: inactive
[12]
  outcome: inactive
[13]
  outcome: inactive
[14]
  outcome: inactive
[15]
  outcome: inactive
[16]
  outcome: inactive

## Cc1ccc(S(=O)(=O)/N=C2/NC(=O)/C(=C\c3cc(Br)cc(Br)c3O)S2)cc1
[1]
  outcome: inactive
[2]
  outcome: inactive
[3]
  outcome: inactive
[4]
  potentiation: 35% (active)
[5]
  outcome: inactive
[6]
  outcome: inactive
[7]
  outcome: inactive
[8]
  outcome: inactive
[9]
  outcome: inactive
[10]
  activation: 447% (active)
[11]
  outcome: inactive
[12]
  activation: 45.6% (active)
[13]
  outcome: inactive
[14]
  potentiation: 9.14% (active)
[15]
  activation: 60.8% (active)
[16]
  activation: 600% (active)

## CCn1c(N2CCN(S(=O)(=O)CC)CC2)nc2ccccc21
[1]
  activation: 96% (active)
[2]
  outcome: inactive
[3]
  outcome: inactive
[4]
  outcome: inactive
[5]
  outcome: inactive
[6]
  outcome: inactive
[7]
  outcome: inactive
[8]
  outcome: inactive
[9]
  outcome: inactive
[10]
  outcome: inactive
[11]
  outcome: inactive
[12]
  activation: 19.2% (active)
[13]
  outcome: inactive
[14]
  outcome: inactive
[15]
  outcome: inactive
[16]
  outcome: inactive

## CCN(CC)CCCNC(=O)c1cc2c(-c3ccc(Cl)cc3)nn(C)c2s1
[1]
  outcome: inactive
[2]
  outcome: inactive
[3]
  potentiation: 13% (active)
[4]
  outcome: inactive
[5]
  outcome: inactive
[6]
  outcome: inactive
[7]
  outcome: inactive
[8]
  outcome: inactive
[9]
  outcome: inactive
[10]
  outcome: inactive
[11]
  outcome: inactive
[12]
  activation: 12.6% (active)
[13]
  outcome: inactive
[14]
  potentiation: 31.3% (active)
[15]
  outcome: inactive
[16]
  outcome: inactive

## COc1cccc(C(=O)NC2CCCN(C3Cc4ccccc4C3)C2)c1OC (stereo not given)
[1]
  activation: 132% (active)
[2]
  outcome: inactive
[3]
  outcome: inactive
[4]
  outcome: inactive
[5]
  outcome: inactive
[6]
  outcome: inactive
[7]
  outcome: inactive
[8]
  outcome: inactive
[9]
  outcome: inactive
[10]
  activation: 57.5% (active)
[11]
  outcome: inactive
[12]
  activation: 82.8% (active)
[13]
  outcome: inactive
[14]
  outcome: inactive
[15]
  outcome: inactive
[16]
  outcome: inactive

## Cc1ccc(NC(=O)CCN2CCC(Cc3ccccc3)CC2)cc1
[1]
  outcome: inactive
[2]
  outcome: inactive
[3]
  outcome: inactive
[4]
  outcome: inactive
[5]
  outcome: inactive
[6]
  outcome: inactive
[7]
  outcome: inactive
[8]
  outcome: inactive
[9]
  outcome: inactive
[10]
  outcome: inactive
[11]
  outcome: inactive
[12]
  activation: 15.7% (active)
[13]
  outcome: inactive
[14]
  outcome: inactive
[15]
  outcome: inactive
[16]
  outcome: inactive

## Cc1ccc2nc(N(CCCN(C)C)C(=O)c3ccc(S(=O)(=O)N4CCc5ccccc5C4)cc3)sc2c1
[1]
  activation: 242% (active)
[2]
  activation: 75% (active)
[3]
  outcome: inactive
[4]
  outcome: inactive
[5]
  outcome: inactive
[6]
  outcome: inactive
[7]
  outcome: inactive
[8]
  outcome: inactive
[9]
  outcome: inactive
[10]
  outcome: inactive
[11]
  outcome: inactive
[12]
  activation: 7.33% (active)
[13]
  outcome: inactive
[14]
  outcome: inactive
[15]
  outcome: inactive
[16]
  outcome: inactive

## O=C1c2ccccc2S(=O)(=O)c2cc(C(=O)N(c3ccccn3)c3ccccn3)ccc21
[1]
  activation: 107% (active)
[2]
  outcome: inactive
[3]
  outcome: inactive
[4]
  outcome: inactive
[5]
  outcome: inactive
[6]
  outcome: inactive
[7]
  outcome: inactive
[8]
  outcome: inactive
[9]
  outcome: inactive
[10]
  outcome: inactive
[11]
  outcome: inactive
[12]
  activation: 99.8% (active)
[13]
  outcome: inactive
[14]
  outcome: inactive
[15]
  activation: 25.6% (active)
[16]
  outcome: inactive

## COc1ccc(C(CNC(=O)Cc2cccs2)N(C)C)cc1 (stereo not given)
[1]
  activation: 102% (active)
[2]
  activation: 103% (active)
[3]
  outcome: inactive
[4]
  outcome: inactive
[5]
  outcome: inactive
[6]
  outcome: inactive
[7]
  outcome: inactive
[8]
  outcome: inactive
[9]
  outcome: inactive
[10]
  activation: 36.5% (active)
[11]
  outcome: inactive
[12]
  outcome: inactive
[13]
  outcome: inactive
[14]
  outcome: inactive
[15]
  outcome: inactive
[16]
  outcome: inactive

## COCC1CCN(Cc2cn(-c3ccccc3F)nc2-c2cc(C)sc2C)CC1
[1]
  activation: 95% (active)
[2]
  outcome: inactive
[3]
  outcome: inactive
[4]
  outcome: inactive
[5]
  outcome: inactive
[6]
  outcome: inactive
[7]
  outcome: inactive
[8]
  outcome: inactive
[9]
  outcome: inactive
[10]
  activation: 69.5% (active)
[11]
  outcome: inactive
[12]
  outcome: inactive
[13]
  outcome: inactive
[14]
  outcome: inactive
[15]
  outcome: inactive
[16]
  outcome: inactive

## CCC(=O)N1CCc2cc(Br)cc(S(=O)(=O)NCCCN(C)Cc3ccccc3)c21
[1]
  activation: 116% (active)
[2]
  activation: 65% (active)
[3]
  outcome: inactive
[4]
  outcome: inactive
[5]
  outcome: inactive
[6]
  outcome: inactive
[7]
  outcome: inactive
[8]
  outcome: inactive
[9]
  outcome: inactive
[10]
  activation: 55% (active)
[11]
  outcome: inactive
[12]
  activation: 33.1% (active)
[13]
  outcome: inactive
[14]
  potentiation: 26.2% (active)
[15]
  outcome: inactive
[16]
  outcome: inactive

## Cc1ccc2[nH]c3c(N4CCc5ccccc5C4)ncnc3c2c1
[1]
  outcome: inactive
[2]
  outcome: inactive
[3]
  outcome: inactive
[4]
  outcome: inactive
[5]
  outcome: inactive
[6]
  outcome: inactive
[7]
  outcome: inactive
[8]
  outcome: inactive
[9]
  outcome: inactive
[10]
  outcome: inactive
[11]
  outcome: inactive
[12]
  outcome: inactive
[13]
  outcome: inactive
[14]
  outcome: inactive
[15]
  outcome: inactive
[16]
  outcome: inactive
